PubChem BioAssay (Tox21)
Inconclusive results are not listed. A number with no mark means an inactive call. The source made the active and inactive calls. Calls follow the shape of the dose curve; as a rule, active = well fitted cell-killing curve with a large enough effect in the repeat runs; inconclusive = weak or mixed curves, or effect the other way; inactive = flat fitted curve, though single readings scatter.

Assay: cAMP Responsive Elements (CRE) small molecule antagonists, cell-based qHTS assay: qHTS cell viability counter screen (AID 2060913); also: nearly all actives have a fitted effect of over 40% in size
Conditions: CRE-bla HEK293T viability, CellTiter-Glo luminescence, 5 h; series mostly up to 92.4 µM; viability change, negative = cytotoxic: at the top concentration
Summary of the method: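 Viability of NKH477-stimulated (0.25 uM final) CRE-bla HEK293T cells is measured by CellTiter-Glo luminescence following 3 hrs compound exposure at 37 C.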
% is scaled to controls: 0 for no effect and ±100 for the full control effect; potency is read from the fitted curve at half-maximal effect.

Structure (SMILES) | Potency | viability change, negative = cytotoxic
Cc1cccc(C)c1O | inactive | 
O=C1OCCN1/N=C/c1ccc([N+](=O)[O-])o1 |  | -3.27% [at 42.5 µM]
CCC[C@@H]1C[C@@H](C(=O)N[C@@H]([C@H]2O[C@H](SC)[C@H](O)[C@@H](O)[C@H]2O)[C@@H](C)O)N(C)C1 |  | 1.34% [at 42.5 µM]
CSc1ccc2c(c1)C(N1CCN(C)CC1)Cc1ccccc1S2 (stereo not given) |  | -14.6% [at 42.5 µM]
O=C(Oc1ccccc1C(=O)O)c1ccccc1O |  | 7.45% [at 42.5 µM]
C/C=C/C=C/C(=O)O | inactive | 
OC/C(Br)=C(\Br)CO |  | 9.86%
CC(COC(C)(C)C)OCCCO (stereo not given) |  | 2.9%
CO[Si](C)(OC)c1ccccc1 |  | 2.68%
OC[C@@H](O)[C@H](O)[C@@H](O)[C@@H](O)CO |  | -6.69%
Cc1onc(-c2ccccc2)c1C(=O)Cl |  | 2.84% [at 42.5 µM]
CCCCN1CCCC1C(=O)Nc1c(C)cc(C)cc1C (stereo not given) |  | -5.34% [at 42.5 µM]
Cc1ncc([N+](=O)[O-])n1CCO | inactive | 
O=[N+]([O-])c1cc[n+]([O-])cc1 |  | -11.7%
O=C1c2ccccc2C(=O)C1c1nc2ccccc2c(Br)c1O |  | 5.15%
[O-][n+]1ccccc1SSc1cccc[n+]1[O-] | 461 nM (active) | 
CC(C)[N+](C)(CCOC(=O)C1c2ccccc2Oc2ccccc21)C(C)C | inactive | 
CCCOC(=O)NCCCN(C)C | inactive | 
CO[Si](CCCNCCNCCN)(OC)OC |  | -0.241%
CC(C)(c1cc(Br)c(OCC(Br)CBr)c(Br)c1)c1cc(Br)c(OCC(Br)CBr)c(Br)c1 (stereo not given) |  | -15.4% [at 42.5 µM]

Structure (SMILES) | Potency | viability change, negative = cytotoxic
CCCCCCCCCCCCI |  | 4.04%
CC/C=C\C/C=C\C/C=C\CCCCCCCC(=O)OCC |  | 0.916%
c1ccc2sc(SSN3CCOCC3)nc2c1 | inactive | 
CC(C)CCCCCOC(=O)CCCCC(=O)OCCCCCC(C)C |  | 3.77%
O=C(O)c1cccnc1 | inactive | 
Fc1ccc(C(c2ccc(F)cc2)N2CCN(C/C=C/c3ccccc3)CC2)cc1 |  | -14.9% [at 42.5 µM]
CCC(C)c1cc([N+](=O)[O-])cc([N+](=O)[O-])c1OC(=O)OC(C)C (stereo not given) |  | -4.82%
CCC(C(=O)OCCN(CC)CC)c1ccccc1 (stereo not given) |  | -0.019% [at 42.5 µM]
C=CC(C)(O)CC/C=C(/C)CCC=C(C)C (stereo not given) |  | -15.6%
C[Si]1(C)O[Si](C)(C)O[Si](C)(C)O[Si](C)(C)O[Si](C)(C)O1 |  | 2.92%
O=C(O[C@@H](C(=O)O)[C@@H](OC(=O)c1ccccc1)C(=O)O)c1ccccc1 |  | -6.74%
C1COCCN1 | inactive | 
Cc1cc(CC(=O)O)c(C)n1-c1ccc(Cl)cc1 |  | 0.85% [at 42.5 µM]
CCCCOC(=O)/C=C\C(=O)OCCCC |  | -0.576%
CCCCCCCCCCOc1cc2c(=O)c(C(=O)OCC)c[nH]c2cc1OCC |  | -0.799% [at 8.39 µM]
Nc1ccc(O)c(C(=O)O)c1 | inactive | 
CN1C(C)(C)CCCC1(C)C |  | -2.14% [at 42.5 µM]
CC1(N)CCC(C(C)(C)N)CC1 (stereo not given) |  | 8.98%
COc1ccccc1OC(=O)Oc1ccccc1OC |  | -0.634% [at 42.5 µM]
O=C(CO)[C@@H](O)[C@H](O)[C@H](O)CO |  | 3.52%
